Assay results from PubChem BioAssay (EPA / NIEHS).
Records with an inconclusive call do not appear. Some structures have more than one record in an assay (separate samples or runs), and their calls can disagree. Calls of active or inactive are those of the source. How the source made its calls: active means hit-call score of the fitted dose curve at least 0.9, where 1 is the maximum; inconclusive means response in the unintended direction; inactive means score below 0.9.

Key:
[1] = test system: zebrafish Androgen Receptor (AR), gene 100005148; assay: ATG_zfAR_XSP1: Attagene TRANS-FACTORIAL Multi-Species (XSP1) HepG2 Assay for zebrafish Androgen Receptor (AR) (AID 2283771)
Method in brief: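 HepG2 cells were transiently transfected with a zebrafish AR-GAL4 reporter system and partially stimulated with 3 nM 6-alpha-fluorotestosterone. Reporter mRNA was measured after 24 h dosing by RT-PCR with capillary electrophoresis, and gain-of-signal was fitted relative to DMSO.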

[2] = test system: zebrafish Estrogen Receptor (ESR2B), gene 317733; assay: ATG_zfER2b_XSP1: Attagene TRANS-FACTORIAL Multi-Species (XSP1) HepG2 Assay for zebrafish Estrogen Receptor (ESR2B) (AID 2283773)
Method in brief: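 HepG2 cells transiently transfected with multiple GAL4-UAS reporter units expressing chimeric zebrafish ER2b-Gal4; 24 h chemical exposure with 3 nM 6-alpha-fluorotestosterone present. Reporter mRNA measured by RT-PCR and capillary electrophoresis; gain of signal fitted versus DMSO.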

[3] = test system: frog Estrogen Receptor (ESR2), gene 100174814; assay: ATG_frER2_XSP1: Attagene TRANS-FACTORIAL Multi-Species (XSP1) HepG2 Assay for frog Estrogen Receptor (ESR2) (AID 2283774)
Method in brief: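 HepG2 cells transiently transfected with GAL4-UAS multiplexed reporter units expressing chimeric NR-Gal4 proteins; reporter mRNA measured 24 h after dosing by RT-PCR, FAM labeling, HpaI digestion and capillary electrophoresis. Gain-of-signal relative to DMSO; 3 nM 6-alpha-fluorotestosterone present.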

[4] = ACEA_AR_agonist_AUC_viability: ACEA Biosciences xCELLigence Real-Time Cell Analysis on Androgen Receptor Agonism for Viability (AID 2283775);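 on AC50: viability read 80 hours after compound addition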
Method in brief: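 Read-out is area under the impedance curve at 80 h post-dose in 22Rv1 cells, with DMSO as baseline and signal loss taken as reduced viability. Compounds ran in duplicate from 100 uM final.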

[5] = ACEA_AR_antagonist_AUC_viability: ACEA Biosciences xCELLigence Real-Time Cell Analysis on Androgen Receptor Antagonism for Viability (AID 2283776);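 further: area under impedance growth curve at 80 h after dosing as viability; hits lower the growth signal relative to DMSO meaning cytotoxicity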
Method in brief: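 22Rv1 human prostate cancer cells were seeded on electrode plates, monitored overnight, then exposed to eight 1:4 dilutions from 100 uM final. Impedance-based growth kinetics at 80 h gave an AUC viability endpoint normalized to DMSO.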

[6] = test system: frog Estrogen Receptor (ESR1), gene 398734; assay: ATG_frER1_XSP1: Attagene TRANS-FACTORIAL Multi-Species (XSP1) HepG2 Assay for frog Estrogen Receptor (ESR1) (AID 2283777)
Method in brief: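 Read-out: fluorescent reporter mRNA via RT-PCR, HpaI digestion and capillary electrophoresis, after 24 h chemical exposure of transiently transfected human HepG2 cells expressing exogenous NR-Gal4 chimeras. DMSO served as baseline for positive-direction fitting.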

[7] = biological target: chicken Estrogen Receptor (ESR1), ESR1 (gene 396099) (UniProt P06212); assay: ATG_chERa_XSP1: Attagene TRANS-FACTORIAL Multi-Species (XSP1) HepG2 Assay for chicken Estrogen Receptor (ESR1) (AID 2283779)
Method in brief: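 HepG2 cells transiently transfected with multiplexed GAL4-UAS reporter units expressing chimeric NR-Gal4 proteins; 3 nM 6-alpha-fluorotestosterone present. Reporter mRNA measured 24 h after dosing by RT-PCR, FAM labelling, HpaI digest and capillary electrophoresis; gain of signal versus DMSO.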

[8] = biological target: Estrogen receptor (Homo sapiens) (UniProt P03372); assay: ATG_hERa_XSP1: Attagene TRANS-FACTORIAL Multi-Species (XSP1) HepG2 Assay for human Estrogen Receptor (ESR1) (AID 2283780)
Method in brief: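 HepG2 cells transiently transfected with GAL4-UAS reporter units and chimeric NR-Gal4 constructs; 24 h after dosing, reporter mRNA quantified by RT-PCR and capillary electrophoresis. Medium contained 3 nM 6-alpha-fluorotestosterone; activity fitted as gain-of-signal versus DMSO.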

[9] = test system: turtle Estrogen Receptor (ESR1), gene 101933533; assay: ATG_trERa_XSP1: Attagene TRANS-FACTORIAL Multi-Species (XSP1) HepG2 Assay for turtle Estrogen Receptor (ESR1) (AID 2283781)
Method in brief: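 HepG2 cells transiently transfected with GAL4-UAS reporter units and chimeric NR-Gal4 constructs, dosed for 24 h with 3 nM 6-alpha-fluorotestosterone present. Reporter mRNA was quantified by RT-PCR, fluorescent labelling and capillary electrophoresis, with gain of signal fitted relative to DMSO.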

[10] = ACEA_ER_AUC_viability: ACEA Biosciences xCELLigence Real-Time Cell Analysis on Estrogen Receptor Agonism for Viability (AID 2283782);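 further: continuous compound exposure with impedance area under curve over 80 h; hit means loss of impedance signal meaning reduced cell growth or viability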
Method in brief: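 T-47D human breast cells in phenol red-free RPMI1640 with 10% charcoal-stripped FBS were dosed with an 8-point 1:4 dilution series from 100 uM top final concentration, in duplicate. Impedance-based growth was followed for 80 h; AUC analysed versus DMSO.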

AR (gene 367) [11] = biological target: AR (gene 367) (UniProt P10275); assay: ACEA_AR_agonist_80hr: ACEA Biosciences xCELLigence Real-Time Cell Analysis on Androgen Receptor Agonism for Proliferation (AID 2283783);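 further: hits increase impedance growth signal above DMSO baseline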
Method in brief: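 22Rv1 human prostate cancer cells were seeded after preconditioning in assay medium and monitored overnight, then dosed in an eight-point 1:4 dilution series from 100 uM (≤0.5% DMSO). Impedance-based growth was read at 80 h, gain-of-signal versus DMSO.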

[12] = STM_H9_NormalizedViability: Cytotoxicity Assessment at 120 hours in the Stemina devTOX quickPredict H9 human embryonic stem cell (hESC)-based Assay (AID 2283784)
Method in brief: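 Chemicals are tested blinded on H9 human embryonic stem cells in the pluripotent state, with medium exchanged daily. After background correction, fluorescence from CellTiter-Fluor is scaled against 0.1% DMSO wells, and decreases are scored.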

AR (gene 367) [13] = biological target: AR (gene 367) (UniProt P10275); assay: ACEA_AR_antagonist_80hr: ACEA Biosciences xCELLigence Real-Time Cell Analysis on Androgen Receptor Antagonism for Proliferation (AID 2283787);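 further: hits lower the impedance growth signal relative to DMSO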
Method in brief: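 Impedance readout (RT-CES), 80 h post-dose; loss-of-signal vs DMSO baseline. 22Rv1 cells in assay medium. Compounds: 8-pt 1:4 series, max 100 uM final, up to 0.5% DMSO; n = 2.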

[14] = ATG_M_06_XSP1: Attagene TRANS-FACTORIAL Multi-Species (XSP1) HepG2 Assay for M06 Transcription Factor (Internal Marker) (AID 2283790)
Method in brief: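 Transfected HepG2 multi-reporter system treated 24 h in the presence of 3 nM 6-alpha-fluorotestosterone. The M06 internal marker transcript was quantified by RT-PCR with capillary electrophoresis as a background control, and gain of signal was scored versus DMSO.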

[15] = ATG_M_61_XSP1: Attagene TRANS-FACTORIAL Multi-Species (XSP1) HepG2 Assay for M61 Transcription Factor (Internal Marker) (AID 2283797)
Method in brief: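 HepG2 cells transiently transfected with multiplexed GAL4-driven reporter units, dosed 24 h with 3 nM 6-alpha-fluorotestosterone present. Reporter mRNA quantified by RT-PCR, 6-FAM labelling, HpaI digestion and capillary electrophoresis; internal-marker background control, gain of signal versus DMSO.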

[16] = test system: zebrafish Estrogen Receptor (ESR2A), gene 317734; assay: ATG_zfER2a_XSP1: Attagene TRANS-FACTORIAL Multi-Species (XSP1) HepG2 Assay for zebrafish Estrogen Receptor (ESR2A) (AID 2283778)
Method in brief: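 HepG2 cells transiently transfected with multiplexed GAL4-UAS reporter units and chimeric NR-GAL4 receptors; 24 h compound exposure with 3 nM 6-alpha-fluorotestosterone present. Reporter mRNA quantified by RT-PCR and capillary electrophoresis, gain-of-signal fitted relative to DMSO.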

[17] = biological target: Estrogen receptor beta (Homo sapiens) (UniProt Q92731); assay: ATG_hERb_XSP1: Attagene TRANS-FACTORIAL Multi-Species (XSP1) HepG2 Assay for human Estrogen Receptor (ESR2) (AID 2283788)
Method in brief: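 Read-out: reporter mRNA induction by RT-PCR, HpaI digestion and capillary electrophoresis fluorescence, fitted in positive direction relative to DMSO baseline. Human liver HepG2 cells expressing ERβ-Gal4 fusion, dosed 24 h, medium containing 3 nM 6-alpha-fluorotestosterone.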

[18] = biological target: zebrafish Estrogen Receptor (ESR1), esr1 (gene 259252) (UniProt P57717); assay: ATG_zfER1_XSP1: Attagene TRANS-FACTORIAL Multi-Species (XSP1) HepG2 Assay for zebrafish Estrogen Receptor (ESR1) (AID 2283772)
Method in brief: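 Readout: fluorescent reporter mRNA, RT-PCR plus FAM labelling, HpaI digest, capillary electrophoresis; gain-of-signal fit vs DMSO. HepG2, transient multi-reporter TRANS (NR-GAL4 chimera), 24 h chemical exposure, 3 nM 6-alpha-fluorotestosterone co-added.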

Measured: AC50

Chain of AR (gene 367) (P10275 whole entry, looked up): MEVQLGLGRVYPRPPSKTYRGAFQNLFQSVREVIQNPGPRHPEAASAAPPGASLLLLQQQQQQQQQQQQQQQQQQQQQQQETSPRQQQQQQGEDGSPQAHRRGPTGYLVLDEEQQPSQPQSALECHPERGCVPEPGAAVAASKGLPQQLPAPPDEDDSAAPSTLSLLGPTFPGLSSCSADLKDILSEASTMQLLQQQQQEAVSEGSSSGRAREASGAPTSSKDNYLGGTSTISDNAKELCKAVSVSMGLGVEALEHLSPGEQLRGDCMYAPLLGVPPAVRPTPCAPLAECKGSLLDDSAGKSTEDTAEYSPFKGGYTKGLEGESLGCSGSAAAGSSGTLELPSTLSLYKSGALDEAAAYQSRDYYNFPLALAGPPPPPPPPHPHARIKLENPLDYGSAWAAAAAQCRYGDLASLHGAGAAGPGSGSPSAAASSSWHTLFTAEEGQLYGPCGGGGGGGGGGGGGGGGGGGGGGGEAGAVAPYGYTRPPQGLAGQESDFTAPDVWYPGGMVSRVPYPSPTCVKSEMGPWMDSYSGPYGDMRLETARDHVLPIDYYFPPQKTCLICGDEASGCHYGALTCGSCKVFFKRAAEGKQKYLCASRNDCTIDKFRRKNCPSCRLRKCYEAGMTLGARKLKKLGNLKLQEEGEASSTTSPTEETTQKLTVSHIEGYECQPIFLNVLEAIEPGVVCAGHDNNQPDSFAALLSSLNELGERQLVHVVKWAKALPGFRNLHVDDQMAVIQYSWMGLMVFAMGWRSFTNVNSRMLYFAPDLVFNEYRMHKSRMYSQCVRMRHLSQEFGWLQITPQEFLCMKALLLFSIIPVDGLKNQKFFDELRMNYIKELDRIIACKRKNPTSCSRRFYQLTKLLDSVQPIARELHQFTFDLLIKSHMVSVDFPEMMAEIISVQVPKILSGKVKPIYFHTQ
Chain of chicken Estrogen Receptor (ESR1), ESR1 (gene 396099) (P06212 whole entry, looked up, the tested form may be a part): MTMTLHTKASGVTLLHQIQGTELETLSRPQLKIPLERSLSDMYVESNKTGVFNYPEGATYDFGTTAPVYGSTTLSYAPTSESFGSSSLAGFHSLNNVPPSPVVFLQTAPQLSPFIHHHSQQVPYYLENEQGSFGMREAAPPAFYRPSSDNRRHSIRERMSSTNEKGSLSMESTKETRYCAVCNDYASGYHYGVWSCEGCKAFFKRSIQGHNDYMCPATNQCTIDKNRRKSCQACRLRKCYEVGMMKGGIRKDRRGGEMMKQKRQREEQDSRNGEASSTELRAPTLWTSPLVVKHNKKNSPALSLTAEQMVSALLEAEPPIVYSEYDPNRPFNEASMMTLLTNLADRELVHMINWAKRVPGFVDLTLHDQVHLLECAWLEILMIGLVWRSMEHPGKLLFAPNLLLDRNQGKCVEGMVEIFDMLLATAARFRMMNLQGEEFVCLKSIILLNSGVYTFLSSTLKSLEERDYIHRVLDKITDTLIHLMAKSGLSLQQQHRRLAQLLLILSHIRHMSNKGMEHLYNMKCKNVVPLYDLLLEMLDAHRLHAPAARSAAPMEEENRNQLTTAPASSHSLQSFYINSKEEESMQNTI
Chain of Estrogen receptor beta (Homo sapiens) (Q92731 whole entry, looked up, the tested form may be a part): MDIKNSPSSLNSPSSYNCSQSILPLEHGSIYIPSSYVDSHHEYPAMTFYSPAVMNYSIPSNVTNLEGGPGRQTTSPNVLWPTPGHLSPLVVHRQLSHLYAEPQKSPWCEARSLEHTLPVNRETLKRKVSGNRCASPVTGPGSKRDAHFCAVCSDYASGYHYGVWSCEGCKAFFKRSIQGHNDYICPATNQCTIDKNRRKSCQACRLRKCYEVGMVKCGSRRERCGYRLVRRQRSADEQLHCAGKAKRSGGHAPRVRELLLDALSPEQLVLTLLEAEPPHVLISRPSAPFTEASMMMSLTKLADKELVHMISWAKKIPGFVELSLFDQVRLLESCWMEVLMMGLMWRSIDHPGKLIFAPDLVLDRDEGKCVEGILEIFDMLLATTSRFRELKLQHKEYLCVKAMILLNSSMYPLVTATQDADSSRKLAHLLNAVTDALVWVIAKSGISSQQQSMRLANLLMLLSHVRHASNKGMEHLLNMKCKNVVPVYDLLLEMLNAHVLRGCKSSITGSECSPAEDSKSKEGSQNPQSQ
Chain of Estrogen receptor (Homo sapiens) (P03372 whole entry, looked up, the tested form may be a part): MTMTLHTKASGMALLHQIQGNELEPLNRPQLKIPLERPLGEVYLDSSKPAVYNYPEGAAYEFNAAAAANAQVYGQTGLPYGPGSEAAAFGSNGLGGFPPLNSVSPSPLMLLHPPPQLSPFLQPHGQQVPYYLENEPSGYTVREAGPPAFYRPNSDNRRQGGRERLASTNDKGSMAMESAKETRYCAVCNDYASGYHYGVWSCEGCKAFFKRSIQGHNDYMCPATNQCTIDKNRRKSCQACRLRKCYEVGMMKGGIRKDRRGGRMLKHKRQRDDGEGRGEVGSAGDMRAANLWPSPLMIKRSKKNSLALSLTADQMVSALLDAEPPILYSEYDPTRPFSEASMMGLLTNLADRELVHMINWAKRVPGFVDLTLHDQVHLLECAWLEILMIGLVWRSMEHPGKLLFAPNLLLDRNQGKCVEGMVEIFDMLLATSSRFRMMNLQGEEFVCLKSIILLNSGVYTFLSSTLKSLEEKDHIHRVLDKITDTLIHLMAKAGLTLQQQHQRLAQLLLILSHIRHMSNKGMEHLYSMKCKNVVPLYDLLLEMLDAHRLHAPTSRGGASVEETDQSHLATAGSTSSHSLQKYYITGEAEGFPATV
Chain of zebrafish Estrogen Receptor (ESR1), esr1 (gene 259252) (P57717 whole entry, looked up, the tested form may be a part): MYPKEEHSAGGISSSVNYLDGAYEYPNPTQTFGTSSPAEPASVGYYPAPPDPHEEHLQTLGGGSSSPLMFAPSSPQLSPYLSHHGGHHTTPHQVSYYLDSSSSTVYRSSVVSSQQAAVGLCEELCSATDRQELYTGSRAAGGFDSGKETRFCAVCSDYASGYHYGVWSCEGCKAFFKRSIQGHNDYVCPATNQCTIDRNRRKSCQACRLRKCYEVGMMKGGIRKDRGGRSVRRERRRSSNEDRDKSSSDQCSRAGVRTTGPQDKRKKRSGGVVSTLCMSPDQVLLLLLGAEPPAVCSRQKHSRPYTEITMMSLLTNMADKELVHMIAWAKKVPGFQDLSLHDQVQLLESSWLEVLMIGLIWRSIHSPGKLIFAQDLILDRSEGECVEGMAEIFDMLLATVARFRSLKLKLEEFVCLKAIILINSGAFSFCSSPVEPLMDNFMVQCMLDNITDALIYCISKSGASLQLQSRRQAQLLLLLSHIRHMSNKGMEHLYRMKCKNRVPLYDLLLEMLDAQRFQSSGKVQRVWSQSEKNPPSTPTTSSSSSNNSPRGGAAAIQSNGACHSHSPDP

O=S1OCC2C(CO1)C1(Cl)C(Cl)=C(Cl)C2(Cl)C1(Cl)Cl (configuration not stated)
active: [2] 4.8 µM | [3] 10 µM | [4] 23.1 µM | [5] 17.2 µM | [8] 1.98 µM | [9] 1.98 µM | [10] 71.8 µM | [12] 78.4 µM | AR (gene 367) [13] 9.11 µM
inactive: [1] | [6] | [7] | AR (gene 367) [11] | [14] | [15]

CC1(C)C(C=C(Cl)Cl)C1C(=O)OC(C#N)c1ccc(F)c(Oc2ccccc2)c1 (configuration not stated)
inactive: [1] | [16] | [8] | [17] | [14] | [15]
active: [2] 35.5 µM | [3] 27 µM | [4] 67.2 µM | [5] 30.1 µM | [6] 13.9 µM | [7] 27.5 µM | [9] 27.5 µM | [10] 74.3 µM

O=C(O)C(F)(F)C(F)(F)C(F)(F)C(F)(F)C(F)(F)C(F)(F)C(F)(F)F
inactive: [4] | [5] | [10] | [12]
active: [5] 37.7 µM

CCCN(CCOc1c(Cl)cc(Cl)cc1Cl)C(=O)n1ccnc1
active: [4] 37.3 µM | [5] 57.1 µM | [10] 74.9 µM
inactive: [18] | [2] | [3] | [7] | [17]

CC(C)N(C(=O)COc1nnc(C(F)(F)F)s1)c1ccc(F)cc1
active: [4] 21.4 µM | [5] 50 µM

CNC(=O)Oc1ccccc1OC(C)C
inactive: [5] | [10]

CC(C)(C)C(O)C(Oc1ccc(Cl)cc1)n1cncn1 (configuration not stated)
inactive: [4] | [10] | [12]
active: [5] 39.9 µM

C#CCN1C(=O)COc2cc(F)c(N3C(=O)C4=C(CCCC4)C3=O)cc21
inactive: AR (gene 367) [11]
active: [4] 50 µM | [5] 50 µM | [12] 75.5 µM | AR (gene 367) [13] 64.5 µM

COP(=S)(OC)Oc1ccc([N+](=O)[O-])cc1
inactive: [5] | [10]

CCC(C)(NC(=O)c1cc(Cl)c(C)c(Cl)c1)C(=O)CCl (configuration not stated)
active: [4] 26.5 µM | [5] 22 µM | [10] 9.16 µM | [12] 25.8 µM

Cc1[nH]c(=O)n(C(C)(C)C)c(=O)c1Cl
inactive: [4] | [5] | [10] | [12] | AR (gene 367) [13]

O=[N+]([O-])c1c(Cl)c(Cl)c(Cl)c(Cl)c1Cl
active: [4] 58.6 µM | [5] 50 µM | [10] 72.3 µM | AR (gene 367) [13] 74.6 µM
inactive: AR (gene 367) [11]

CC1(c2ccc(Oc3ccccc3)cc2)OC(=O)N(Nc2ccccc2)C1=O (configuration not stated)
active: [4] 1.01 µM | [5] 0.883 µM | [10] 45.8 µM | [12] 3.35 µM

CCC(C)Nc1c([N+](=O)[O-])cc(C(C)(C)C)cc1[N+](=O)[O-] (configuration not stated)
inactive: [4] | [10] | [12]
active: [5] 36.6 µM

COP(=O)(OC)OC=C(Cl)Cl
inactive: [5]

O=C(Nc1ccccc1)Nc1cnns1
inactive: [10] | [12]
active: [4] 28.6 µM | [5] 50 µM

O=C(NC(=O)c1c(F)cccc1F)Nc1ccc(OC(F)(F)C(F)OC(F)(F)F)c(Cl)c1 (configuration not stated)
inactive: [4] | [5] | [12]

N#Cc1c(Cl)c(Cl)c(Cl)c(C#N)c1Cl
active: [5] 3.7 µM | [10] 1.54 µM

CNC(=O)CSP(=S)(OC)OC
inactive: [5]

O=[N+]([O-])/N=C1\NCCN1Cc1ccc(Cl)nc1
inactive: [4] | [5] | AR (gene 367) [13]

CC(C)(C)C(O)/C(=C\c1ccc(Cl)cc1Cl)n1cncn1 (configuration not stated)
active: [5] 20.3 µM | [10] 81.1 µM | [12] 79.1 µM

Clc1ccccc1-c1nnc(-c2ccccc2Cl)nn1
inactive: [10]

CCC(C)(C)C(=O)OC1=C(c2ccc(Cl)cc2Cl)C(=O)OC12CCCCC2
inactive: [5] | AR (gene 367) [13]
active: [4] 81.9 µM | [10] 12.3 µM

CCOC1Oc2ccc(OS(C)(=O)=O)cc2C1(C)C (configuration not stated)
active: [4] 25.7 µM | [5] 25.6 µM | [12] 78.7 µM | AR (gene 367) [13] 50 µM

C[C@H]1[C@H](c2ccc(Cl)cc2)SC(=O)N1C(=O)NC1CCCCC1
active: [4] 73 µM | [5] 12.4 µM | [10] 79.9 µM | AR (gene 367) [13] 19.1 µM
inactive: AR (gene 367) [11]

CNC(=O)/C=C(\C)OP(=O)(OC)OC
inactive: [5]

O=C(O)CCCOc1ccc(Cl)cc1Cl
inactive: [4] | [5] | [10] | AR (gene 367) [13]

OCCOc1ccccc1
inactive: [5] | [10]
